# Rows were chosen to be rich in hits. Some 11% of all compounds tested hit in one or more screens of this group.
# VDR inhibitor – blocks the human vitamin D receptor; P11473; VDR-SRC2-3 peptide fluorescence polarization, 2 h; Potency, µM, hits mostly inhibitors; 400,000 tested, 0.93% active
# Target sequence (P11473 whole entry, looked up): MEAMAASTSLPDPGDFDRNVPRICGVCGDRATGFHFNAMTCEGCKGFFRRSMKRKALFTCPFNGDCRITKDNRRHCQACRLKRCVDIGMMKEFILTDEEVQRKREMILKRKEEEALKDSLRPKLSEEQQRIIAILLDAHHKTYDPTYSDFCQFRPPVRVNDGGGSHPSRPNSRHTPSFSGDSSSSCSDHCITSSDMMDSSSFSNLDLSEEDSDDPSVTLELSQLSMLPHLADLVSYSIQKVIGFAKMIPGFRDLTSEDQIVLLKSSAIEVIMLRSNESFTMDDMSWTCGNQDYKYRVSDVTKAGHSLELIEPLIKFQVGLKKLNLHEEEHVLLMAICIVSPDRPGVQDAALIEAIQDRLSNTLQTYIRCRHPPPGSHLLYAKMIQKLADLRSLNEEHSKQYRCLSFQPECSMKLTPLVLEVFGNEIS
#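 After 23 nl compound addition and a short centrifugation, plates sat for 2 hours at ambient temperature; polarization of fluorescence then indicated loss of VDR binding to peptide SRC2-3.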
# BAZ2B block – BAZ2B (human) inhibition; 360,000 tested, 4.4% active; AID 504333; Q9UIF8; Potency, µM (series often up to 114 µM), usual class: inhibitors; AlphaScreen BAZ2B-H3K14Ac peptide displacement; further: nearly all actives have a fitted effect of over 60% in size
#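 AlphaScreen displacement of biotin-H3(5-23)K14Ac peptide (50 nM final) from BAZ2B (50 nM final) in PBS pH 7.4, 0.01% Tween-20; complex preformed 30 min RT, then compounds (top 110 uM) 30 min RT, beads 20 min dark.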
# JMJD2A Tudor inh – blocks the human JMJD2A Tudor domain; O75164; AlphaScreen JMJD2A-Tudor / H3K4me3 peptide binding; Potency, µM (series often up to 114 µM), usual class: inhibitors; 390,000 tested, 4.4% active; AID 504339; further: nearly all actives have a fitted effect of over 50% in size
# G9a block – G9a (human) methyltransferase inhibition. Q96KQ7. G9a H3K9 monomethylation, AlphaScreen, 2 h. Potency, µM (top dose mostly 102 µM), most hits filed as inhibitors. 350,000 tested, 8.8% active; further: nearly all actives have a fitted effect of over 75% in size
#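 AlphaScreen read-out: biotin-H3K9 peptide (500 nM) methylation by 20 nM enzyme with 20 uM SAM, 2 h at room temperature after 15 min compound preincubation; anti-monomethyl H3K9 antibody plus donor/acceptor beads, 10 min dark.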
# HP1b binding inh – HP1-beta chromodomain-methylated histone interaction inhibition. AlphaScreen HP1-beta / biotin-H3K9me3 peptide binding. Potency, µM (top dose mostly 114 µM), usual class: inhibitors. 390,000 tested, 0.56% active; further: nearly all actives have a fitted effect of over 70% in size
# Target sequence (P83916 whole entry, looked up): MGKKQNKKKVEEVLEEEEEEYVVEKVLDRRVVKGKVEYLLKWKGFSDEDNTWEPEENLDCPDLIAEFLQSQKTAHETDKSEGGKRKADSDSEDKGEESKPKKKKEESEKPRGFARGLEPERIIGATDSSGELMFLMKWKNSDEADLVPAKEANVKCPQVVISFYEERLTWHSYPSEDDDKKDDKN
#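 AlphaScreen: HP1-beta (50 nM) preformed 30 min with biotin-H3(1-18)K9me3 peptide (50 nM) in PBS pH 7.4, 0.01% Tween-20. Compound added for 30 min at RT, then streptavidin donor/nickel chelate acceptor beads (10 ug/mL) for 30 min.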
# PLK1 PBD inh – blocks phosphopeptide binding to human PLK1 polo-box domain; P53350; Plk1 PBD binding of FITC phosphopeptide, fluorescence polarization; Potency, µM, hits mostly inhibitors; 360,000 tested, 2.8% active; AID 720504; further: series mostly up to about 57 µM; nearly all actives have a fitted effect of over 65% in size
# A number is an active result; . = inactive; ? = inconclusive; / = no result shown; ! = a repeat was not active; [ ] = remark or other dose. The call rests on the fitted dose curve; in most records, active means well fitted curve in the direction sought with a large enough effect; inconclusive means small, poorly fitted or top-dose-only effect, or another doubt; inactive means no such curve, though single readings can be large; an effect the other way counts as inactive or inconclusive.
SMILES,VDR inhibitor,BAZ2B block,JMJD2A Tudor inh,G9a block,HP1b binding inh,PLK1 PBD inh
Cc1coc2c(C)c3oc(=O)c(CCC(=O)N[C@@H](C)C(=O)N[C@@H](Cc4ccccc4)C(=O)O)c(C)c3cc12,.,?,89.1µM,/,.,.
Cc1ccc(-c2cc(-c3ccco3)c3c(N)c(C(=O)NN)oc3n2)cc1,.,?,?,/,.,.
O=C(N/N=C/C(Cl)=C/c1ccc([N+](=O)[O-])cc1)C(=O)Nc1cccc(C(=O)O)c1,?,56.2µM,?,?,.,.
CC(=O)c1ccc(NS(=O)(=O)c2ccc(N/C=C/C(=O)c3ccc(F)cc3)cc2)cc1,.,.,?,.[12.7 µM],.,17µM
CCOC(=O)C1(C)C=C(Nc2ccc(Br)cc2)C(=O)N1c1ccccc1 (stereo not drawn),.,.,.,?,.,/
CN(CC1CCCO1)S(=O)(=O)c1ccc(C(=O)Nc2nc(-c3ccccn3)cs2)cc1 (stereo not drawn),.,28µM,50µM,.,.,.
CC(C)NCCCCOc1cccc(Br)c1,?,50µM,35µM,28µM,.,19µM
C=CCn1c(-c2ccccn2)n[nH]c1=S,/,/,/,/,/,.
O=C(NCCN1C(=O)S/C(=C/c2cccnc2)C1=O)c1ccc(S(=O)(=O)N2CCCC2)cc1,.,/,.,/,.,.
O=[N+]([O-])c1ccccc1OCCOCCOc1cccc2cccnc12,.,31.6µM,20µM,2µM,?,.
Cn1cc(CN2CCc3c([nH]c4ccccc34)C2C2CCCCC2)cn1 (stereo not drawn),.,45µM,.,45µM,.,.
CCCSc1nc(N)c2c3c(sc2n1)CN(C)CC3,.,.,.,.[12.7 µM],.,?
COc1ccc(C(=O)N2CCC[C@@]3(CCN(c4ccccc4)C3)C2)cc1,56µM,/,/,.[12.7 µM],/,/
Cc1cc2oc(C(=O)NCCc3ccc(S(N)(=O)=O)cc3)cc(=O)c2cc1C,?,.,?,.,.,27µM
O=C(C1CCN(Cc2ccc(OCc3ccccc3)cc2)CC1)N1CCCC1,.,79µM,1.6µM,14µM,?,.
Cc1nc2ccc(S(=O)(=O)N(C)CC(=O)Nc3cccc(C(F)(F)F)c3)cc2s1,.,.,.,.,.,/
O=C(O)Cc1sc(Nc2cccc3ccccc23)nc1-c1ccc(F)cc1,.,.,.,44.7µM,.,.
COc1ccc(OC)c2sc(N3CCN(C(=O)c4ccc([N+](=O)[O-])s4)CC3)nc12,.,?,?,35µM,.,.
CSCCC(NC(=O)c1ccccc1Cl)C(=O)Nc1ccc(C)c(S(=O)(=O)N2CCOCC2)c1 (stereo not drawn),.,.,.,.[0.501 µM],.,.
CC(C)NCC(=O)Nc1c2c(nc3ccccc13)CCC2,.,50µM,22µM,18µM,.,.
COc1cc2c(=O)n(CCc3ccccc3)c(=O)n(CC(=O)Nc3ccccc3)c2cc1OC,.,?,.,.,.,/
O=C(N1CCc2[nH]c3ccccc3c2C1)C(F)(F)F,.,.,.,.,.,38µM
COCCCNc1ccn2nc(-c3ccc(Cl)cc3)cc2n1,/,/,/,/,/,.
Cc1ccccc1-n1c(-c2csc3ccccc23)n[nH]c1=S,.,.,?,2µM,.,.
Cc1cc(C)nc(/N=C(\N)Nc2ccc(S(=O)(=O)Nc3nccc(C)n3)cc2)n1,.,.,.,.[0.501 µM],.,.
SMILES,VDR inhibitor,BAZ2B block,JMJD2A Tudor inh,G9a block,HP1b binding inh,PLK1 PBD inh
COc1ccc(C(C)=O)cc1Cn1c(C)c(C(=O)NCc2cccc(C)c2)sc1=O,/,/,/,/,/,.
COc1cccc(C=NNC(=O)c2ccncc2)c1O,.,/,56.2µM,/,.,.
CCc1nc2ccccc2c(=O)n1NC(=O)c1c(O)c2ccccc2[nH]c1=O,.,?,79µM,.,.,.
O=C(Nc1n[nH]c(=S)s1)c1ccc2ccccc2c1,.,.,.,/,.,?
CN(CC1COc2ccccc2O1)C(=O)c1cccc(S(=O)(=O)N2CCCC2)c1 (stereo not drawn),.,.,.,1µM,.,.
O=C(O)c1ccc(-c2ncc[nH]2)cc1,45µM,.,20µM,.,.,?
COc1cc(-c2nnc(NC(=O)CS(=O)(=O)c3ccc(F)cc3)o2)cc(OC)c1OC,.,56.2µM,39.8µM,.,.,.
Cc1ccc(NC(=O)COC(=O)/C=C/c2cccs2)c(C)c1,.,.,.,.,.,.
CCN1CC(CCN2CCOCC2)C(c2ccccc2)(c2ccccc2)C1=O (stereo not drawn),.,/,/,.[12.7 µM],/,/
COc1ccc(-n2c(=O)c3c4c(sc3n(Cc3ccc(C(C)(C)C)cc3)c2=O)CCC4)c(OC)c1,.,.,?,?,.,/
CC(=O)c1ccc(NC2c3ncccc3C(=O)N2Cc2ccc(F)cc2)cc1 (stereo not drawn),.,?,.,/,.,.
NNc1ccc(Cl)nn1,.,20µM,8.9µM,/,79µM,.
CC(C)c1ccc(NC2CCCN(C(=O)c3ccc4nccnc4c3)C2)cc1 (stereo not drawn),.,.,.,79µM,.,.
CCCCn1c(SCC(=O)N2CCCC2)nnc1-c1ccccc1,.,.,.,.,.,.
O=C(Oc1ccc(C(=S)N2CCCCC2)cc1)c1ccccc1F,.,.,.,/,.,.
COc1ccc(C(CCN2CCN(c3ccccc3)CC2)c2c(OC)cc(OC)c3c(-c4ccccc4)cc(=O)oc23)cc1 (stereo not drawn),.,?,?,?,.,.
O=C(CSc1nnc(-c2cccs2)n1-c1ccccc1)c1ccc2c(c1)OCCO2,.,.,.,39.8µM,.,.
CCCC(=O)Nc1sc(C)c(C)c1C(=O)Nc1cccc(C)c1,.,.,.,.[0.501 µM],.,.
CC(C)CC(=O)Nc1nc(=S)ss1,?,.,?,1.6µM,?,17µM
COc1cc2c(cc1OC)C1(CCCC1)CNC2c1ccc([N+](=O)[O-])cc1 (stereo not drawn),.,?,.,35µM,.,.
COc1ccc(NC(=O)/C=C/c2ccc(Br)o2)cn1,.,?,?,?,?,?
COc1ccc(-c2nc(N3CCN(C)CC3)sc2-c2ccc(OC)cc2)cc1,.,28µM,22µM,14µM,50µM,.
CN(C1CCCCC1)S(=O)(=O)c1ccc(C(=O)Nc2sc3c(c2C(N)=O)CC(C)(C)NC3(C)C)cc1,.,.,?,.,.,34µM
CCOC(=O)c1nc(C)nc(Sc2n[nH]c(-c3ccccc3)n2)c1C,.,.,.,?,.,.
Cc1[nH]c2ccccc2c1-c1csc(NC(=O)CSCCO)n1,.,?,?,70.8µM,.,.
SMILES,VDR inhibitor,BAZ2B block,JMJD2A Tudor inh,G9a block,HP1b binding inh,PLK1 PBD inh
O=C(/C=C/c1ccccc1)CCN1CCCCC1,28µM,/,.,/,.,6.7µM
CCN1C[C@@H]2[C@@H]3C(=O)N(Cc4ccccc4)C(=O)[C@@H]3[C@](C)(C1=O)N2C(=O)c1ccc(Br)cc1,.,/,.,/,.,.
COc1ccc2c(c1)Oc1ncn(CCN3CCOCC3)c(=N)c1C2c1ccc(OC)c(OC)c1 (stereo not drawn),/,/,.,/,/,/
Oc1c(C(c2ccco2)N2CCN(C(c3ccccc3)c3ccccc3)CC2)sc2ncnn12 (stereo not drawn),?,?,?,18µM,.,.
Cc1ccc2[nH]c(=O)c(CN(CC3CCCO3)C(=S)Nc3ccccc3)cc2c1 (stereo not drawn),.,.,.,.,.,.
O=C1c2ccccc2C(Nc2ccc(S(=O)(=O)N3CCOCC3)cc2)N1c1cccnc1 (stereo not drawn),.,.,.,.,.,.
Cn1c(=O)oc2cc(S(=O)(=O)N3CCC(C(=O)N4CCN(c5ccccc5F)CC4)CC3)ccc21,.,.,.,.,.,/
